Only some compounds are listed: those with a hit (about 19% of all), similar ones and a draw of the others.
TDP1 cell noCPT = qHTS for Inhibitors of human tyrosyl-DNA phosphodiesterase 1 (TDP1): qHTS in cells in absence of CPT | AID 686978, 2013 | Potency, µM (top dose mostly 46.2 µM), for inactives: at the highest dose activity change, negative = growth inhibition, usual class: inhibitors | DT40 Tdp1-/- hTDP1 cells, no CPT, ATP luminescence, 48 h | actives 15% (n = 420,000); also: potency is read from the fitted curve at half-maximal effect; nearly all actives have a fitted effect of over 55% in size
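Chicken DT40 Tdp1-/- cells stably complemented with human TDP1 were seeded at 400 cells/well with DMSO in place of 20 nM camptothecin. After compound pinning, cells grew at least 48 hr at 37 °C; viability read by CellTiter-Glo luminescence.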
DT40 TDP1 CPT = qHTS for Inhibitors of human tyrosyl-DNA phosphodiesterase 1 (TDP1): qHTS in cells in presence of CPT | chicken DT40 Tdp1-/-;hTDP1 cells + 20 nM CPT, ATP luminescence, 48 h | Potency, µM (highest dose often 46.2 µM), for inactives: at the top dose activity change, negative = growth inhibition, usual class: inhibitors | actives 12% (n = 420,000); also: potency is read from the fitted curve at half-maximal effect; nearly all actives have a fitted effect of over 55% in size
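Cell growth measured by CellTiter-Glo luminescence after a minimum 48 h, 37 C compound exposure with 20 nM CPT in Tdp1-knockout DT40 cells stably expressing hTDP1, seeded 400/well; qHTS titration format.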
ELG1 repair inh = qHTS screen for small molecules that inhibit ELG1-dependent DNA repair in human embryonic kidney (HEK293T) cells expressing luciferase-tagged ELG1. AID 504467, 2011. actives 2.3% (n = 330,000). Potency, µM (top dose mostly 46.1 µM), for the others: at the highest dose activity change, negative = inhibition, most hits filed as inhibitors. HEK293T ELG1-luciferase reporter, luminescence, 16 h; DNA damage induced by 5-fluorouridine; also: potency is read from the fitted curve at half-maximal effect; nearly all actives have a fitted effect of over 55% in size
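Quantitative HTS, concentration-response format. 2,000 cells/well co-treated with 5-fluorouridine and compound, 16 hr in 5% CO2 at 37 °C; ONE-Glo luminescence read after 30 min.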
Giardia killer = Small Molecules that selectively kill Giardia lamblia: qHTS; Giardia lamblia trophozoite viability; activity change, % at 7.66 µM, hits read low; actives 0.15% (n = 340,000); in the data active = activity change below about -80%; inconclusive = between about -30% and that limit;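 also: parasites exposed to compound for two days anaerobically before the ATP read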
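Luminescent ATP signal served as the viability read-out, measured 15-30 min after adding ATP detection reagent to trophozoites that had been incubated with compounds for 48 hrs at 37 deg C anaerobically at 100 cells/well.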
TDP1 inh = qHTS Assay for Inhibitors of Tyrosyl-DNA Phosphodiesterase (TDP1); Potency, µM (doses to about 130 µM), for the others: at the highest dose activity change, negative = inhibition, most hits filed as inhibitors; actives 0.28% (n = 350,000); recombinant TDP1, AlphaScreen DNA substrate cleavage; also: potency is read from the fitted curve at half-maximal effect; nearly all actives have a fitted effect of over 40% in size
Target sequence (Q9NUW8 whole entry, looked up): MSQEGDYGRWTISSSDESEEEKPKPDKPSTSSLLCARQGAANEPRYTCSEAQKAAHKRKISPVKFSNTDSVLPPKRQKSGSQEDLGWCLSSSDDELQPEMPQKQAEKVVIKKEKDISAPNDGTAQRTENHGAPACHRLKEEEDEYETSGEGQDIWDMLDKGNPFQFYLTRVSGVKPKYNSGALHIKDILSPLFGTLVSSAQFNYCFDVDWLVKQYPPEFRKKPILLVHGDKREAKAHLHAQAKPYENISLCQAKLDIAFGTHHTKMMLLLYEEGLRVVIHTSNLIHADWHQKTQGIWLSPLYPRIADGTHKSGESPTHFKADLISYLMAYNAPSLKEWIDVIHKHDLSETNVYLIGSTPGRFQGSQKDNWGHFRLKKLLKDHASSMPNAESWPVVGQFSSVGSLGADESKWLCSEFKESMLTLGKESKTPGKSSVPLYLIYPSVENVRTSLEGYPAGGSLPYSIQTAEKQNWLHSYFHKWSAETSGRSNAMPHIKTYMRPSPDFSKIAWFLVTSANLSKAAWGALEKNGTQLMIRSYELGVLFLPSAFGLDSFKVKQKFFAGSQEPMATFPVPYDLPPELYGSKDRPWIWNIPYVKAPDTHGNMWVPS
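AlphaScreen read-out: signal falls as enzyme removes the 3' tyrosine-FITC from a 5'-biotinylated DNA oligo (15 nM, 5 min, RT). Enzyme was E. coli-made recombinant Tdp1 at 1 nM, exposed to compound for 15 min beforehand; beads 10 ug/ml, 10 min.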
IL-1B inflam inh = qHTS for Inhibitors of Inflammasome Signaling: IL-1-beta AlphaLISA Primary Screen; THP-1 LPS/ATP IL-1B secretion, AlphaLISA, 16 h; stronger effect = lower value; activity change, % at 57.5 µM; AID 743279, 2014; actives 4.7% (n = 360,000); in the data active = activity change below about -50%; inconclusive = mostly about -30% to -49%
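THP-1 cells pretreated 1 hr with compounds (up to 57.5 uM final), then stimulated with LPS (250 ng/mL final) plus ATP (1.25 mM final); secreted IL-1B measured by AlphaLISA after 16 hr, decreased signal indicating inhibition.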
An asterisk follows results filed as active; ? = inconclusive; · = no result given; [ ] = another dose, or the depositor's remark. Unless noted, calls follow the shape of the dose curve; as a rule, active = well fitted curve in the direction sought with a large enough effect; inconclusive = small, poorly fitted or top-dose-only effect, or another doubt; inactive = no such curve, though single readings can be large; an effect the other way counts as inactive or inconclusive. % is scaled to controls: 0 for no effect and ±100 for the full control effect.

SMILES	TDP1 cell noCPT	DT40 TDP1 CPT	ELG1 repair inh	Giardia killer	TDP1 inh	IL-1B inflam inh
NC(=O)c1nc(N2CCOCC2)nc(N2CCOCC2)n1	14µM*	14µM*	6%	-15	-5%	-8
O=C(Nc1ccc(Cl)cc1)c1cc(S(=O)(=O)N2CCc3ccccc32)ccc1F	18µM*	18µM*	·	·	9%	·
COc1ccccc1Nc1nn2c(=O)c3ccc(C(=O)N4CCCCC4)cc3nc2s1	16µM*	13µM*	-8%	-4	4%	-20
Cc1cc(NC(=O)C(C)C)cc(-c2nc3ncccc3o2)c1O	13µM*	?	·	·	2%	·
CCNc1ncc2nc(-c3cc(F)cc(F)c3)c(=O)n(Cc3cccs3)c2n1	-4%	-2%	·	·	·	·
O=C1N[C@@H](Cc2ccccc2)COC(=O)[C@H](Cc2ccc(F)cc2)CC/C=C/C[C@@H]1CC(=O)N(CCO)Cc1ccccc1	?	?	-11%	15	1%	?
CCCN(CC(=O)Nc1ccccc1C)C(=O)c1ccc(COc2ccccc2)cc1	?	23µM*	?	18	0%	-5
O=C(NCc1ccccc1)c1ccc2c(=O)[nH]c3c(C(=O)NCC4CCCO4)sc(=S)n3c2c1 (stereo not given)	?	-16%	-7%	-6	0%	25
O=C(c1ccc(N2CCCC2=O)cc1)N1CCN(c2ccccc2O)CC1	?	-24%	18µM*	-10	0%[56.1 µM]	-1
CCC(c1nnc(SCC(=O)NC2CCCCC2)n1Cc1ccccc1)N(C)C (stereo not given)	-6%	8%	-1%	-22	·	8
Cc1cc(N/N=C/c2ccc(O)c(C)c2O)nc(-c2ccccc2O)n1	9.2µM*	13µM*	2.9µM*	5	3%	-98*
CCOC(=O)N1CCC2(CC1)C(C#N)=C(N)Oc1n[nH]c(C)c12	-4%	-18%	0%	0	7%	16
CC1(C)CC2CC(C)(CN2S(=O)(=O)c2ccc(C(=O)Nc3ccc(S(=O)(=O)N4CCOCC4)cc3)cc2)C1 (stereo not given)	5.2µM*	3.7µM*	16%	-3	-3%	37
Cc1cc(C)c([N+](=O)[O-])cc1-c1ccc(/C=N/c2c(-c3ccco3)nc3ccccn23)o1	15µM*	15µM*	?	-10	5%	-15
Cc1ccccc1NC(=O)Nc1ccccc1C(N)=O	?	10µM*	10%	-1	3%	-10
O=C(/C=C/c1ccco1)Nc1ccc(Cl)c(S(=O)(=O)N2CCOCC2)c1	?	?	16µM*	13	8%	-2
O=C(Nc1cc(-c2nc3cc(Cl)ccc3o2)ccc1Cl)c1cccc2ccccc12	-7%	1%	·	·	5%	·
OC(CN1CCNCC1)Cn1ccc2ccccc21 (stereo not given)	·	·	1%	·	·	·
Cc1ccc(NC(=O)CSCC(=O)Nc2cc(C(F)(F)F)ccc2N2CCOCC2)cc1	21µM*	18µM*	-13%	6	·	-5
Cc1ccc(NC(=O)Cn2cc(S(=O)(=O)N3CCCC3)c(S(=O)(=O)N3CCCC3)c2)cc1F	-14%	-16%	·	·	-3%	·
CCOC(=O)C1=C(COC(=O)c2ccc(OC(C)C)cc2)NC(=O)NC1C (stereo not given)	-11%	-19%	?	9	·	-29
CCCCNC(=O)C(=O)NCC1CCCN1S(=O)(=O)c1cccs1 (stereo not given)	-20%	-5%	13%	-12	·	7
Cc1cccc2sc(NC(=O)C3CC3)nc12	-1%	3%	14%	-3	·	6
COC(=O)c1ccc(NC(=S)NCCc2ccc(OC)cc2)cc1	3.7µM*	?	?	-4	8%	-21
COc1ccc2oc(-c3ccccc3)c(C(=O)N3CCOCC3)c2c1	13µM*	16µM*	-29%	15	1%	-8
SMILES	TDP1 cell noCPT	DT40 TDP1 CPT	ELG1 repair inh	Giardia killer	TDP1 inh	IL-1B inflam inh
CCCCc1ncc(CN2CCC(CC3CCCCO3)(C(=O)OCC)CC2)[nH]1 (stereo not given)	-27%	?	7%	-4	-1%	-4
CC(C)(C)NC(=O)C(c1ccc(-c2ccccc2)cc1)n1c(=O)c(-c2ccco2)nc2ccccc21 (stereo not given)	?	?	·	·	·	-26
COc1ccc(OCC(O)CNCc2ccco2)cc1 (stereo not given)	1%	1%	1%	-4	0%	-19
COc1ccc(-c2c3c(=O)n(C)c(=O)n(C)c3cn2-c2cc(OC)ccc2OC)cc1	23µM*	?	?	-14	10%	-9
Cc1ccc(CN2CC(C(=O)NNC(=O)c3ccc(F)cc3)CC2=O)cc1 (stereo not given)	-4%	2%	6%	-7	-6%	-5
O=[N+]([O-])c1ccc(CSC2=NCCN2)cc1	21µM*	21µM*	10%	16	·	?
O=C1/C(=C/c2cccnc2)SC(=S)N1CCc1ccccc1	?	?	?	-7	5%	-1
CS(=O)(=O)c1ccc(Nc2nc(C(N)CCc3ccccc3)cs2)cc1 (stereo not given)	21µM*	23µM*	·	·	·	-2
COc1cc2c(cc1NC(=O)CN(C)Cc1ccc(OC)c(OC)c1)oc1ccccc12	16µM*	16µM*	15µM*	25	5%	-25
CCOc1ccccc1NC(=O)c1cn(C2CCCCC2)c(=O)c2c1c1ccccc1n2C	?	?	·	·	-2%	·
CC1CN(CC(=O)NCc2ccc(F)cc2)CC(C)O1 (stereo not given)	11%	6%	17%	13	3%[0.0935 µM]	42
COc1ccc(C(CCN2CCOCC2)c2c(OC)cc(OC)c3c(-c4ccccc4)cc(=O)oc23)cc1 (stereo not given)	8.2µM*	6.5µM*	-8%	-28	5%[56.1 µM]	?
CC(Oc1ccc(Br)cc1Cl)C(=O)Nc1ccncc1 (stereo not given)	5.2µM*	8.2µM*	?	-4	·	?
Nc1ccc(SCC(=O)Nc2cccc([N+](=O)[O-])c2)cc1	-23%	?	13%	-11	3%	-19
CCc1nn2c(=O)cc(COC(=O)CNC(=O)COc3ccc(C)cc3)nc2s1	-10%	-8%	·	·	6%	·
CCCCC(=O)N1CCc2cc(OC)c(OC)cc2C1COc1ccc(OC)cc1 (stereo not given)	21µM*	16µM*	·	·	3%	·
CCc1nc2ccc(C(=O)NCCc3ccccn3)cn2c1N(C)Cc1cccs1	18µM*	?	·	·	·	-21
O=C(/C(=C/c1cccnc1)n1ccnc1)c1ccc(Cl)cc1Cl	15µM*	16µM*	0%	-6	10%	?
C=CCn1c(SCC(=O)Nc2cc(OC)c(NC(=O)c3ccco3)cc2OC)nnc1-c1ccncc1	?	-26%	23µM*	-7	5%	-8
Nc1nonc1C(=O)N/N=C/c1cc2c(cc1Br)OCO2	15%	11%	5%	55	-2%	-16
